Results filed as inconclusive are left out. Calls of active or inactive are those of the source. Unless noted, the call rests on the fitted dose curve; in most records, active means well fitted curve in the direction sought with a large enough effect; inconclusive means small, poorly fitted or top-dose-only effect, or another doubt; inactive means no such curve, though single readings can be large; an effect the other way counts as inactive or inconclusive.
Assays:
[1] = biological target: Metallo-beta-lactamase type 2 (Klebsiella pneumoniae) (UniProt C7C422); assay: qHTS to identify inhibitors of the New Delhi Metallo-beta-lactamase (NDM): assay validation screen against the NCATS LOPAC Collection (AID 1794843);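 further: nitrocefin turnover by NDM-1 measured as 485 nm absorbance at plateau; on the % scale 0 is the no-effect control and ±100 the full control effect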
Metallo-beta-lactamase type 2 (Klebsiella pneumoniae), sequence (C7C422 whole entry, looked up): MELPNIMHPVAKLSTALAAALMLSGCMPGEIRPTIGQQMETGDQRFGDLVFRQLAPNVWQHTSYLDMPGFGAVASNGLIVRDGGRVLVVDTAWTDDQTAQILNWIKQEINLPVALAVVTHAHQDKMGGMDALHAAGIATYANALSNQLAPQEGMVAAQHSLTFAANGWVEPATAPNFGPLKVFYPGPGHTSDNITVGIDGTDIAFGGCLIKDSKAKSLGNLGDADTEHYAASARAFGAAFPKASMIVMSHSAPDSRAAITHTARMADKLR
Procedure, shortened: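 NDM-1 at 2 nM final in 50 mM HEPES pH 7.0, 1 uM ZnSO4, 0.01% Tween20, preincubated with LOPAC compounds pinned in DMSO; 50 uM nitrocefin (stock) added. Hydrolysis read as absorbance at 485 nm in the plateau phase.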

[2] = biological target: Glutathione peroxidase 1 (Homo sapiens) (UniProt P07203); assay: Primary qHTS Assay for Inhibitors of Recombinant Selenoprotein Glutathione Peroxidase 1 (GPX1) (AID 1845191); further: nearly all actives have a fitted effect of over 65% in size; on activity, negative = inhibition: on the % scale 0 is the no-effect control and ±100 the full control effect
Glutathione peroxidase 1 (Homo sapiens), sequence (P07203 whole entry, looked up): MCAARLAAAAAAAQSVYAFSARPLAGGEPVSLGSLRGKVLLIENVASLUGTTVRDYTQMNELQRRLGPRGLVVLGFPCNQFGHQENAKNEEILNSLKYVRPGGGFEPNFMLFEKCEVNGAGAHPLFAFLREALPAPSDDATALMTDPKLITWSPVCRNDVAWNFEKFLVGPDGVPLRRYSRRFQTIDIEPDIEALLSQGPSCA
Procedure, shortened: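 GR-coupled readout: NADPH consumption tracked by fluorescence, ex 340/em 450 nm, at t=0 and after 15 min at RT. Final mix 10 nM GPX1, 1 mM GSH, 0.5 mM CHP, 0.5 mM NADPH, 100 nM GR, 0.01% BSA, following 30 min enzyme–compound preincubation.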

[3] = biological target: Phospholipid hydroperoxide glutathione peroxidase GPX4 (Homo sapiens) (UniProt P36969); assay: Primary qHTS Assay for Inhibitors of Recombinant Selenoprotein Glutathione Peroxidase 4 (GPX4) (AID 1845192); details: outcome: dose series up to 50 µM unless noted; further: nearly all actives have a fitted effect of over 65% in size
Phospholipid hydroperoxide glutathione peroxidase GPX4 (Homo sapiens), sequence (P36969 whole entry, looked up): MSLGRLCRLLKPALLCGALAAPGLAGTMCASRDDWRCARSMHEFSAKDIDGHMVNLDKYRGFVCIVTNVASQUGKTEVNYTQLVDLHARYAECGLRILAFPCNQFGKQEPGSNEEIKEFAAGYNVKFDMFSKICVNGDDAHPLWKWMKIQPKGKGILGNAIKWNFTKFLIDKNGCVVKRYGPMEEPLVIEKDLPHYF
Procedure, shortened: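 Steps: GPX4 plus compound, 30 min RT; add GR/GSH/NADPH master mix; start with cumene hydroperoxide; read 340/450 nm fluorescence at 0 and 15 min. Finals were 200 nM GPX4, 1 mM GSH, 0.5 mM CHP, 0.5 mM NADPH, 100 nM GR.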

[4] = biological target: Phenylethanolamine N-methyltransferase (Homo sapiens) (UniProt P11086); assay: Confirmatory Screen for Target Class Profiling of Small Molecule Inhibitors of Methyltransferases (AID 1745852); details: MTase-Glo luminescence, SAH detection, recombinant enzyme; measured here: PNMT max response; stronger effect = lower value
Phenylethanolamine N-methyltransferase (Homo sapiens), sequence (P11086 whole entry, looked up): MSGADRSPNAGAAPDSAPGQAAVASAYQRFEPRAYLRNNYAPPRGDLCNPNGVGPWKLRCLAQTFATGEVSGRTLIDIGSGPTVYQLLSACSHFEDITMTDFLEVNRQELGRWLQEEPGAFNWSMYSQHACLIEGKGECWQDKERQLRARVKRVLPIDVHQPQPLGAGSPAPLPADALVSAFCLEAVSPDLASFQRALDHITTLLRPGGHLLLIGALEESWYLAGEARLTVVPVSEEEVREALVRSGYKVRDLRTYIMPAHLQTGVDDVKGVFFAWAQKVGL

[5] = system: 3D7; assay: qHTS profiling for inhibitors of Plasmodium falciparum proliferation (AID 504749); further: nearly all actives have a fitted effect of over 60% in size; further: potency means the concentration at half of the fitted maximal effect;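 on activity, negative = inhibition: 0% = DMSO vehicle and full inhibition = artemisinin control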; details: P. falciparum in erythrocytes, SYBR Green DNA, 72 h; series mostly up to 28.7 µM
Procedure, shortened: (§1)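 SYBR Green fluorescence (ex 485 nm, em 535 nm) reports parasite DNA after 72 h compound exposure of infected red cells at 0.3% parasitemia, 2.5% hematocrit; signal normalized to 0.29 uM artemisinin and vehicle wells.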

[6] = system: 7G8; assay: as above; details: P. falciparum in erythrocytes, SYBR Green DNA, 72 h; series mostly up to 28.7 µM
Procedure, shortened: as §1

[7] = system: AA1029; assay: as above; details: P. falciparum in erythrocytes, SYBR Green DNA, 72 h; series mostly up to 28.7 µM
Procedure, shortened: as §1

[8] = system: AS120; assay: as above; details: P. falciparum in erythrocytes, SYBR Green DNA, 72 h; series mostly up to 28.7 µM
Procedure, shortened: as §1

[9] = system: ATS189; assay: as above; details: P. falciparum in erythrocytes, SYBR Green DNA, 72 h; series mostly up to 28.7 µM
Procedure, shortened: as §1

[10] = system: CP191; assay: as above; details: P. falciparum in erythrocytes, SYBR Green DNA, 72 h; series mostly up to 28.7 µM
Procedure, shortened: as §1

[11] = as above; details: P. falciparum in erythrocytes, SYBR Green DNA, 72 h; for activity, negative = inhibition: at 28.7 µM (top of the series)
Procedure, shortened: as §1

[12] = system: ATS95; assay: as above; details: P. falciparum in erythrocytes, SYBR Green DNA, 72 h; series mostly up to 28.7 µM
Procedure, shortened: as §1

[13] = system: C2A; assay: as above; details: P. falciparum in erythrocytes, SYBR Green DNA, 72 h; series mostly up to 28.7 µM
Procedure, shortened: as §1

[14] = system: CP185; assay: as above; details: P. falciparum in erythrocytes, SYBR Green DNA, 72 h; series mostly up to 28.7 µM
Procedure, shortened: as §1

[15] = NCATS anti-infectives library activity on HEK293 viability as a counter-qHTS vs the C. elegans viability qHTS (AID 1745854); further: on the % scale 0 is the no-effect control and ±100 the full control effect
Procedure, shortened: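 CellTiter-Glo luminescence, read on a CCD imager, scored viability of HEK293 cells after 24 hr compound exposure at 37C. Library tested in several concentrations, 1:5 steps, up to 41.7 uM; digitonin served as control.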

[16] = biological target: Luciferin 4-monooxygenase (Photinus pyralis) (UniProt P08659); assay: Primary firefly luciferase (FLuc) qHTS assay for identification of artifact compounds. (AID 1845220);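 further: plate controls were DMSO vehicle for no effect and no enzyme for full effect; nearly all actives have a fitted effect of over 60% in size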
Procedure, shortened: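 D-luciferin and ATP (10 uM each, final) in Tris acetate buffer pH 7.6 were incubated with compounds for 15 min at room temperature. The reaction was started with 10 nM Photinus pyralis luciferase and luminescence read after 5 min. Percent inhibition was fitted to a 4-parameter Hill equation.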

[17] = system: Nanoluciferase (engineered Oplophorus gracilirostris luciferase); assay: Primary Nanoluciferase (NLuc) qHTS assay for identification of artifact compounds. (AID 1845222);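 further: 0% = DMSO and -100% = no enzyme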
Procedure, shortened: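 Diluted conditioned medium from NLuc-expressing S16 cells treated with compounds for 15 min at room temperature, then Nano-Glo substrate added; luminescence read after 5 min. Percent inhibition versus no-enzyme and DMSO controls fitted to 4-parameter Hill equation.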

[18] = qHTS drug screen for cell cycle checkpoint inhibitors in PARPi-resistant BRCA-mutant ovarian cancer cell lines. (AID 1963452; calls by dose curve); details: PEO1/OlaR viability, CellTiter-Glo luminescence, 96 h, stronger effect = lower value
Procedure, shortened: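 PEO1, PEO4 and PEO1/OlaR ovarian cancer cells, 600 per well, exposed 96 h at 37C to a dilution series. Viability read by CellTiter-Glo luminescence, normalized to DMSO and empty wells; activity summarized as Z-AUC.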

C[C@]12CC[C@@H]3c4ccc(O)cc4C[C@@H](CCCCCCCCCS(=O)CCCC(F)(F)C(F)(F)F)[C@H]3[C@@H]1CC[C@@H]2O (stereo partly drawn)
inactive: Potency [1] | Potency [2] | outcome [3]

COc1cc(C(=O)OCCCN2CCCN(CCCOC(=O)c3cc(OC)c(OC)c(OC)c3)CC2)cc(OC)c1OC
1.01%: activity [4]
active: Potency [5] 11.2 µM | Potency [6] 8.91 µM | Potency [7] 11.2 µM | Potency [8] 10 µM | Potency [9] 8.91 µM | Potency [10] 12.6 µM
inactive: Potency [1] | Potency [2] | outcome [3]

CC(=O)OC(C)C[N+](C)(C)C (stereo not drawn)
inactive: Potency [1] | Potency [2] | outcome [3]

NC1=NCC2c3ccccc3Cc3ccccc3N12 (stereo not drawn)
-3.06%: activity [4]
inactive: Potency [1] | Potency [2] | outcome [3] | activity, negative = inhibition ([11]; parasite line A) -23% | Potency [5] | Potency [7] | Potency [8] | Potency [9] | Potency [12] | Potency [13] | Potency [14]

CCc1cccc(N(C)C(N)=Nc2cccc3ccccc23)c1
active: Potency [6] 3.98 µM | Potency [7] 3.55 µM
1.17%: activity [4]
inactive: Potency [1] | Potency [2] | outcome [3] | activity, negative = inhibition ([11]; parasite line A) -26.1% | activity, negative = inhibition ([11]; parasite line B) -10.7% | Potency [5] | Potency [13]

CCc1c(C)[nH]c2c1C(=O)C(CN1CCOCC1)CC2 (stereo not drawn)
inactive: Potency [1] | Potency [2] | outcome [3]
4.21%: activity [4]

COc1cc(Cc2cnc(N)nc2N)cc(OC)c1OC
inactive: outcome [15] | Potency [1] | Potency [2] | outcome [3]

COC(=O)[C@H]1[C@H]2C[C@@H]3c4[nH]c5cc(OC)ccc5c4CCN3C[C@H]2C[C@@H](OC(=O)c2cc(OC)c(OC)c(OC)c2)[C@@H]1OC
inactive: Potency [1] | Potency [2] | outcome [3] | outcome [16] | outcome [17]
active: Potency ([11]; parasite line A) 11.2 µM | Potency ([11]; parasite line B) 11.2 µM | Potency [5] 8.91 µM | Potency [6] 1.41 µM | Potency [7] 8.91 µM | Potency [8] 4.47 µM | Potency [9] 11.2 µM | Potency [12] 11.2 µM | Potency [13] 11.2 µM | Potency [14] 7.94 µM | Potency [10] 8.91 µM

Nc1c2c(nc3ccccc13)CCCC2O (stereo not drawn)
inactive: Potency [1] | Potency [2] | outcome [3] | activity, negative = inhibition ([11]; parasite line A) -3.4% | activity, negative = inhibition ([11]; parasite line B) 3.67% | Potency [5] | Potency [6] | Potency [7] | Potency [8] | Potency [9] | Potency [12] | Potency [13] | Potency [14] | Potency [10]

CC(=O)[C@]1(O)Cc2c(O)c3c(c(O)c2[C@@H](O[C@H]2C[C@H](N)[C@H](O)[C@H](C)O2)C1)C(=O)c1ccccc1C3=O
inactive: Potency [1] | Potency [2] | outcome [3] | Z-AUC [18] -0.489
-0.26: Z-AUC ([18]; measured here: PEO4 Z-AUC)
-0.953: Z-AUC ([18]; measured here: PEO1 parental Z-AUC)
active: Potency ([11]; parasite line A) 3.55 µM | Potency ([11]; parasite line B) 11.2 µM | Potency [5] 2.82 µM | Potency [6] 1.41 µM | Potency [7] 3.55 µM | Potency [8] 3.16 µM | Potency [9] 5.62 µM | Potency [12] 5.01 µM | Potency [13] 6.31 µM | Potency [14] 11.2 µM | Potency [10] 3.16 µM
